The list is not random: actives were taken first. Their share in the collection is about 21%.
VP16 counter = inhibits Gal4-VP16 luciferase reporter, ROR gamma counter-screen; Drosophila S2 Gal4-VP16 UAS-luciferase, luminescence, 20 h; Potency, µM (doses to about 53.6 µM), actives largely listed as inhibitors; actives 3.5% (n = 310,000);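 also: Gal4-VP16 expression switched on by copper sulfate through the metallothionein promoter; nearly all actives have a fitted effect of over 50% in size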
RORgamma inh = ROR gamma (mouse) transcription inhibition | P51450 | Drosophila S2 Gal4-RORgamma UAS-luciferase reporter, 20 h | Potency, µM (series often up to 53.6 µM), most hits filed as inhibitors | actives 5.4% (n = 310,000); also: nearly all actives have a fitted effect of over 60% in size
Target sequence (P51450 whole entry, looked up, the tested form may be a part): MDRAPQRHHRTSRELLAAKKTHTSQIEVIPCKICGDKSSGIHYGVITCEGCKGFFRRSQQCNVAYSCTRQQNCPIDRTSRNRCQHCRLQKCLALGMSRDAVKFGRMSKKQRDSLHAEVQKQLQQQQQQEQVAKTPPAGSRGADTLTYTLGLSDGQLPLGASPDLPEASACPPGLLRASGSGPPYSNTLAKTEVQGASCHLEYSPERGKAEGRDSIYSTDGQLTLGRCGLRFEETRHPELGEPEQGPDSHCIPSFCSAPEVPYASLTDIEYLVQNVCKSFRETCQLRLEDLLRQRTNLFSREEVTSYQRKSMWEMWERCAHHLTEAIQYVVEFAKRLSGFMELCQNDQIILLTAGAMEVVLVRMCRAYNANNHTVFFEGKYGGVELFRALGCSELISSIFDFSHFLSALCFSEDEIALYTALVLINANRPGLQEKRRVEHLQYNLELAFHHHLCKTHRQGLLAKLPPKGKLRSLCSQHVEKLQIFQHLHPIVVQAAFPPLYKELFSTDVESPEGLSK
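Luminescence from a UAS-regulated Photinus luciferase reporter in stably transfected Drosophila Schneider cells is measured; decreased signal marks ROR gamma inhibition. Fusion expression is induced by 700 uM copper sulfate for 20 hr.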
DT40 TDP1 CPT = growth inhibition of DT40 Tdp1-/-;hTDP1 cells with camptothecin (screen for TDP1 inhibitors); AID 686979; Potency, µM (series often up to 46.2 µM), actives largely listed as inhibitors; actives 12% (n = 420,000); chicken DT40 Tdp1-/-;hTDP1 cells + 20 nM CPT, ATP luminescence, 48 h; also: nearly all actives have a fitted effect of over 55% in size
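Chicken DT40 Tdp1-/- cells complemented with human TDP1, 400 cells/well, exposed to compounds plus 20 nM camptothecin for at least 48 h at 37 C; viability read as ATP content by CellTiter-Glo luminescence.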
IL-1B inflam inh = inhibitors of inflammasome signaling (IL-1 beta secretion); activity change, % at 57.5 µM; THP-1 LPS/ATP IL-1B secretion, AlphaLISA, 16 h; stronger effect = lower value; actives 4.7% (n = 360,000); AID 743279; in the data active = activity change below about -50%; inconclusive = mostly about -30% to -49%
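THP-1 cells pretreated 1 hr with compounds (up to 57.5 uM final), then stimulated with LPS (250 ng/mL final) plus ATP (1.25 mM final); secreted IL-1B measured by AlphaLISA after 16 hr, decreased signal indicating inhibition.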
DT40 TDP1 no CPT = qHTS for Inhibitors of human tyrosyl-DNA phosphodiesterase 1 (TDP1): qHTS in cells in absence of CPT; DT40 Tdp1-/- hTDP1 cells, no CPT, ATP luminescence, 48 h; Potency, µM (series often up to 46.2 µM), hits mostly inhibitors; actives 15% (n = 420,000); AID 686978, 2013; also: nearly all actives have a fitted effect of over 55% in size
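No-CPT arm: Tdp1-/-;hTDP1 DT40 cells (400/well) plus compounds, incubated ≥48 hr at 37 °C. Readout CellTiter-Glo luminescence.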
ELG1 repair inh = inhibitors of ELG1-dependent DNA repair in HEK293T cells. HEK293T ELG1-luciferase reporter, luminescence, 16 h; DNA damage induced by 5-fluorouridine. Potency, µM (top dose mostly 46.1 µM), usual class: inhibitors. actives 2.3% (n = 330,000). AID 504467; also: nearly all actives have a fitted effect of over 55% in size
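Luminescence from the luciferase reporter, measured 30 min after ONE-Glo reagent at room temperature, was the read-out. Beforehand, 2,000 cells per well were exposed for 16 hr at 37 °C to 5-fluorouridine together with compound or vehicle.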
Numbers stand for hits; i = inactive; ? = inconclusive; nt = not tested or not shown; [ ] = dose if it differs, or a comment. Unless noted, calls follow the shape of the dose curve; as a rule, active = well fitted curve in the direction sought with a large enough effect; inconclusive = small, poorly fitted or top-dose-only effect, or another doubt; inactive = no such curve, though single readings can be large; an effect the other way counts as inactive or inconclusive.

SMILES	VP16 counter	RORgamma inh	DT40 TDP1 CPT	IL-1B inflam inh	DT40 TDP1 no CPT	ELG1 repair inh
O=C(CN1C(=O)COc2ccccc21)NCCc1ccc(Cl)cc1	nt	nt	i	nt	i	nt
O=c1[nH]c2ccc(NCc3ccc(-c4ccc(F)cc4)o3)cc2[nH]1	nt	nt	i	nt	i	nt
COc1cc(OC)cc(C2=Cc3ccccc3C(CC(C)=O)N2c2ccc(-c3cccs3)cc2)c1 (stereo not given)	nt	nt	?	i	20.6µM	nt
COC(=O)Cc1c(C)c2ccc(OCC(=O)N3CCCC3)c(C)c2oc1=O	i	i	?	i	i	i
COc1ccc(NC(=O)c2cc3c(s2)CCC(C)C3)cc1S(=O)(=O)N1CCOCC1 (stereo not given)	i	?	?	i	20.6µM	23.1µM
COc1ccc(-c2cnc3c(NC(C)=O)cc(-c4cc(F)ccc4OC)cn23)cc1OC	nt	nt	5.2µM	i	5.8µM	nt
N/C(=N\OC(=O)c1cccc2ccccc12)c1ccncc1	i	i	i	i	i	?
O=C(Nc1cc(F)ccc1F)N1CCC(CN2CCOCC2)CC1	nt	nt	i	nt	i	nt
Cc1ccc(S(=O)(=O)N2CCN(C(=O)N3CCCCC3)CC2)c(C)c1	nt	nt	?	i	?	nt
Oc1ccc(OCc2ccccc2)cc1	i	i[2.98 µM]	4µM	nt	?	nt
COc1ccc(OC)c(Nc2nc(-c3sc(NC(=O)c4ccccc4)nc3C)cs2)c1	i	i	nt	nt	nt	i
Cc1cccc(-n2c(SCC(=O)c3c(N)n(C4CC4)c(=O)[nH]c3=O)nnc2N2CCOCC2)c1	nt	nt	i	i	i	i
CCOC(=O)c1ccc(NC(=O)C2COc3ccccc3O2)cc1 (stereo not given)	i	i[1.91 µM]	i	i	?	i
Cc1c(C(=O)NCc2cccc(C(F)(F)F)c2)sc(=O)n1Cc1ccccc1F	nt	nt	?	i	25.9µM	nt
N#Cc1ccc(-n2c(-c3ccccc3)nnc2-c2ccccc2)cc1C#N	i	?	?	-74	16µM	?
Cc1c2cnn(CC(=O)O)c(=O)c2c(C)n1Cc1ccccc1	i	i	i	i	i	i
CC(C)CO/N=C1/C[C@@H](O)[C@@H](O)[C@@H]2[C@@H]3C(=O)N(Cc4ccc5c(c4)OCO5)C(=O)[C@H]3CC[C@@H]12	i[10 µM]	i[10 µM]	nt	nt	nt	nt
Cc1ccc(C)c(N2CCN(CCCNC(=O)Cn3ncc4c5ccccc5n(C)c4c3=O)CC2)c1	nt	nt	15µM	nt	10µM	nt
COc1ccc(C(=O)NCC(C)(C)SCc2c(C)cc(C)cc2C)cc1	?	?	23µM	-72	16µM	?
S=c1[nH]nc(-c2ccco2)n1C1CCCCC1	?	10µM	i	i	i	i
Cc1cccc(C(=O)N2CCN(c3ncnc4c3cnn4-c3ccccc3)CC2)c1	i	?	?	-57	?	15µM
CC12CCC(C(=O)N(c3nccs3)C1=O)C2(C)C (stereo not given)	nt	nt	i	i	i	nt
Cc1ccc(S(=O)(=O)N[C@H](CNCc2ccccc2)C(C)C)cc1	nt	nt	?	i	?	nt
Cc1cccc(N2C(=O)c3cccc4c(N)ccc(c34)C2=O)c1	i	i	?	-58	i	i
CNc1oc(-c2cccs2)nc1S(=O)(=O)c1ccccc1	i	i	i	i	i	i
CC(C)(C)OC(=O)N(Cc1ccccc1)Cc1ccc(OCc2cccc(NC(=O)C3CC3)c2)cc1	nt	nt	?	i	?	nt
CCOC(=O)c1[nH]cnc1N=Nc1c(O)ccc2ccccc12	i	i	5.2µM	i	5.8µM	i
Cc1ccc(OCC(=O)N/N=C/c2cccc3cccnc23)cc1	?	16µM	23µM	i	26µM	i
O=C(O)c1cc2n(n1)C(C(F)(F)F)CC(c1ccco1)N2 (stereo not given)	i	i	i	i	i	nt
CCN1C(=O)c2ccccc2S(=O)(=O)c2ccc(C(=O)NCc3ccc(F)cc3)cc21	nt	nt	?	nt	23µM	nt

Screens as filed in PubChem BioAssay.
